# Source: ChEMBL document CHEMBL1157539, “Thousands of chemical starting points for antimalarial lead identification” (Nature, 2010)
# Key:
# Assay type in all cases: functional
# Plasmodium falciparum [1] = experiment: GSK_TCMDC: Inhibition of Plasmodium falciparum 3D7 in whole red blood cells, using parasite LDH activity as an index of growth. Test compounds present at 2uM
# Plasmodium falciparum [2] = experiment: GSK_TCMDC: Inhibition of Plasmodium falciparum Dd2 in whole red blood cells, using parasite LDH activity as an index of growth. Test compounds present at 2uM
# HepG2 = experiment: GSK_TCMDC: Percent inhibition of human HepG2 cell line. Test compounds present at 10uM.
Structure (SMILES),Inhibition (Plasmodium falciparum [1]) [%],Inhibition (Plasmodium falciparum [2]) [%],Inhibition (HepG2) [%]
O=C(Nc1ccccc1)N(Cc1ccc(-c2cccc(CNC3CCCC3)c2)cc1)C1CCN(Cc2ccccc2)CC1.O=C(O)C(F)(F)F,100,67,43
Cc1cc(CNCCCCCCCNCc2ccc(-c3ccccc3)cc2)ccc1O,97,6,49
COc1cccc(-c2cc3nc4c(c(NCCCn5ccnc5)n3n2)CCCC4)c1,100,66,10
CS(=O)(=O)N(c1ccc(F)cc1)c1cc(C(=O)N[C@@H](Cc2ccccc2)[C@H](O)CNCc2cccc(C(F)(F)F)c2)cc(N2CCCC2=O)c1.O=CO,91,65,0
Cc1ccc(O)c(-c2cc(C(=O)Nc3ccc(S(=O)(=O)N4CCCC(C)C4)cc3)[nH]n2)c1 (stereo not given),96,97,27
COc1ccc(CC(=O)NC(CCCN2CCC3(CC2)OCc2ccccc23)c2ccc(Cl)c(Cl)c2)cc1 (stereo not given),83,53,40
N#Cc1cccc(NC(=O)Nc2cccc(-c3cccc(-c4nc5cc(C(F)(F)F)ccc5[nH]4)c3)c2)c1,100,99,74
CC(CCCCC(=O)Nc1ccc(CC(C)NCCc2cccc(Cl)c2)cc1)NCCc1cccc(Cl)c1 (stereo not given),91,0,28
O=C(/C=C/c1ccccc1Cl)NC1CCC(CN2CCC(c3c[nH]c4ccncc34)CC2)CC1 (stereo not given),100,100,19
COc1ccc(C2C(C(=O)Nc3ccccc3)=C(C)Nc3c(C(=O)Nc4ccccc4)cnn32)cc1 (stereo not given),85,66,13
COc1ccc(NC(=O)c2cc(NC(=O)C3(N)CC3)c(=O)n(Cc3ccc(C(N)=O)cc3)c2)cc1.O=C(O)C(F)(F)F,95,72,21
CCC(C)c1ccc(NC(=O)Nc2ccc(Cn3ncc(N4CCCNCC4)c(Cl)c3=O)cc2)cc1.O=C(O)C(F)(F)F (stereo not given),83,31,0
O=C(CCc1ccccc1)NC(c1ccc(Cl)cc1)c1ccc2cccnc2c1O (stereo not given),95,49,59
Cl.Cn1c(/C=C/C(=O)NC2CCC(CCN3CCc4ccc(C#N)cc4CC3)CC2)cc2ccccc21 (stereo not given),100,29,15
CCc1cn2c3c(cc(C(=O)N[C@@H](Cc4ccccc4)[C@H](O)CNC4CCC4)cc13)N(C)S(=O)(=O)CC2,98,98,0
CC(C)c1ccc2c(c1)c(SC(C)(C)C)c(CC(C)(C)C#N)n2Cc1ccc(Cl)cc1,96,95,0
c1ccc(CNc2cc(-c3ccccn3)nc(-c3ccccn3)n2)cc1,84,89,88
Br.N=C(N)Nc1nc(-c2cc(NC(=O)C(F)(F)F)cc([N+](=O)[O-])c2)cs1,98,51,7
CCCCCn1c(Sc2ccc(C#N)c([N+](=O)[O-])c2)nnc1-c1ccc(Cl)cc1,88,29,18
Cc1cc(-c2cc(Cl)ccc2Cl)no1,96,97,36
O=C(NCc1cccc(F)c1)c1ccc(O)c(-c2cc(Cl)cc(Cl)c2)c1,99,99,0
Cl.O=C(NCCCCN1CCC(c2ccc3c(c2OCCO)CCCC3)CC1)c1ccc(-c2ccc(C(F)(F)F)cc2)cc1,98,38,100
COc1ccc(CCN(C)CCCCNC(=O)c2ccc(NC(=O)c3ccc(Cl)cc3)cc2)c(OC)c1,87,0,12
CCCCCCN1CCCN(Cc2ccc(C(=O)Nc3ccc(CC)cc3)cc2)CC1.O=C(O)C(F)(F)F,97,50,53
O=C(Nc1ccccc1)N1CCOC(CCN2CCC(F)(F)CC2)(c2ccc(Cl)c(Cl)c2)C1 (stereo not given),100,100,20
